# In PubChem BioAssay (EPA / NIEHS):
# Inconclusive results are not listed. Active and inactive are the calls of the source. How the source made its calls: active means hit-call score of the fitted dose curve at least 0.9, where 1 is the maximum; inconclusive means response in the unintended direction; inactive means score below 0.9.
# Assays:
# AR (gene 367) = AR (gene 367) (UniProt P10275); test: ACEA_AR_antagonist_80hr: ACEA Biosciences xCELLigence Real-Time Cell Analysis on Androgen Receptor Antagonism for Proliferation (AID 2283787);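 further: 22Rv1 human prostate cancer cells with growth followed by electrical impedance; hits lower the impedance growth signal relative to DMSO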
# Summary of the method: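 22Rv1 cells in assay medium, growth tracked by electrical impedance; compounds eight-point 1:4 dilutions from 100 uM final, duplicate plates. Endpoint at 80 h; loss of signal versus DMSO.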
# [1] = system: turtle Androgen Receptor (AR), gene 101947425; test: ATG_trAR_XSP1: Attagene TRANS-FACTORIAL Multi-Species (XSP1) HepG2 Assay for turtle Androgen Receptor (AR) (AID 2283786)
# Experimental: ATG_XSP1_multi-species_TRANS is a cell-based, multiplexed assay created by modifying the existing Attagene TRANS-FACTORIAL system to include a panel of nuclear receptors from some or all the following species: human (Homo sapiens), mouse (Mus musculus), frog (Xenopus laevis), zebrafish (Danio rerio), chicken (Gallus gallus), and turtle (Chrysemys picta). The ECOTOX-FACTORIAL format uses HepG2, a human liver cell line, with measurements taken at 24 hours after chemical dosing in a 24-well plate. Xsp1 included 3 nM 6-alpha-fluorotestosterone to partially stimulate the androgen receptor.ATG_trAR_XSP1 is one of 29 assay components measured or calculated from the ATG_XSP1_multi-species_TRANS assay. It is designed to make measurements of mRNA induction, a form of inducible reporter, as detected with fluorescence intensity signals by Reverse transcription polymerase chain reaction (RT-PCR) and Capillary electrophoresis technology.The assay endpoint ATG_trAR_XSP1 was analyzed in the positive analysis fitting direction relative to DMSO as the negative control and baseline of activity. […] Furthermore, this assay endpoint can be referred to as a primary readout, because this assay has produced multiple assay endpoints where this one serves a reporter gene function. […]
# [2] = ATG_M_06_XSP1: Attagene TRANS-FACTORIAL Multi-Species (XSP1) HepG2 Assay for M06 Transcription Factor (Internal Marker) (AID 2283790)
# Summary of the method: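 Transfected HepG2 multi-reporter system treated 24 h in the presence of 3 nM 6-alpha-fluorotestosterone. The M06 internal marker transcript was quantified by RT-PCR with capillary electrophoresis as a background control, and gain of signal was scored versus DMSO.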
# [3] = ATG_M_61_XSP1: Attagene TRANS-FACTORIAL Multi-Species (XSP1) HepG2 Assay for M61 Transcription Factor (Internal Marker) (AID 2283797)
# Summary of the method: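 HepG2 cells transiently transfected with multiplexed GAL4-driven reporter units, dosed 24 h with 3 nM 6-alpha-fluorotestosterone present. Reporter mRNA quantified by RT-PCR, 6-FAM labelling, HpaI digestion and capillary electrophoresis; internal-marker background control, gain of signal versus DMSO.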
# Sequence of AR (gene 367) (P10275 whole entry, looked up): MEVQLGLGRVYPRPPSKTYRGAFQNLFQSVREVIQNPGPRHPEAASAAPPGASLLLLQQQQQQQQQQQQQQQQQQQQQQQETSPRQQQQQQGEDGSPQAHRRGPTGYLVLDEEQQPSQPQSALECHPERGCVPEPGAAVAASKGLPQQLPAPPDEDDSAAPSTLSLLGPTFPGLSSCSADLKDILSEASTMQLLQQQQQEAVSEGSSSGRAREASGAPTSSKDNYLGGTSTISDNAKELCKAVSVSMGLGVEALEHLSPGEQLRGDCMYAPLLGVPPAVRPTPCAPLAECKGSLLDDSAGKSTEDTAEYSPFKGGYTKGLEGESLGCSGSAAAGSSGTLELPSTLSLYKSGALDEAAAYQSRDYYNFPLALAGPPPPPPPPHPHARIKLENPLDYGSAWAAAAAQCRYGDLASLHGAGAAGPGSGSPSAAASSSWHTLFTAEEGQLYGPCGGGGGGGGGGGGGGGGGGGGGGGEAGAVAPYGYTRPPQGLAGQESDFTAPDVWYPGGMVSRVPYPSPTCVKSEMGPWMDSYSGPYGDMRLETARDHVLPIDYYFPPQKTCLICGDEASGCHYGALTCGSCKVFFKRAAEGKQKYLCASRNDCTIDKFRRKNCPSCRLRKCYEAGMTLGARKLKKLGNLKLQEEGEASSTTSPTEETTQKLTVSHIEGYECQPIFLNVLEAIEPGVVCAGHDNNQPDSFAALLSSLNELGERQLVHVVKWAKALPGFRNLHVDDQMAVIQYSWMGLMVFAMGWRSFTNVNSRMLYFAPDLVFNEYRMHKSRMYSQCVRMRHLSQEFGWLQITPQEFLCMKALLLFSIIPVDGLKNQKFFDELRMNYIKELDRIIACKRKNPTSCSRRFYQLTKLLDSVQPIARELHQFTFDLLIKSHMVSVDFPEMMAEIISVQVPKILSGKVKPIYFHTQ
smiles,measurement,setting,value
COP(=O)(OC)SCn1c(=O)oc2cc(Cl)cnc21,AC50,AR (gene 367),21.7 µM (active)
Nc1c(Cl)cc([N+](=O)[O-])cc1Cl,AC50,AR (gene 367),50 µM (active)
CC(C)=CC1C(C(=O)OCN2C(=O)C3=C(CCCC3)C2=O)C1(C)C (configuration not stated),AC50,AR (gene 367),69.8 µM (active)
CCCOc1nn(C(=O)NS(=O)(=O)c2ccccc2C(=O)OC)c(=O)n1C,outcome,AR (gene 367),inactive
C#CC(C)(C)NC(=O)c1cc(Cl)cc(Cl)c1,outcome,[1],inactive
same,outcome,[2],inactive
same,outcome,[3],inactive
